Measurements published in the supplement of paper PMC13380429.

System: Vero E6 infected with SARS-CoV-2
Assay: inhibition of SARS-CoV-2 cytopathic effect; higher = more antiviral protection, active = above 15
Settings: 48 h

Measured: inhibition of SARS-CoV-2 cytopathic effect

Cc1cc(Oc2ccc3nc(COc4ccc(CC5SC(=O)NC5=O)cc4)n(C)c3c2)cc(C)c1N (stereo not given) [efatutazone]
inactive: 1 nM -0.56% | 8.33 nM 2.28% | 100 nM 0.7% | 833.33 nM 0.08% | 10000 nM -0.83%

C=C1CC[C@H](O)C/C1=C/C=C1\CCC[C@]2(C)[C@@H]([C@H](C)CCCC(C)C)CC[C@@H]12 [cholecalciferol]
inactive: 1 nM -2.37% | 8.33 nM -2.07% | 100 nM -1.56% | 833.33 nM -2.03% | 10000 nM 0.91%

CC1(C)OC(=O)C(OCC2CC2)=C1c1ccc(S(C)(=O)=O)cc1 [firocoxib]
inactive: 1 nM -1.63% | 8.33 nM -1.5% | 100 nM 0.34% | 833.33 nM 0.04% | 10000 nM -1.02%

CC(C)NCC(O)c1ccc2ccccc2c1 (stereo not given) [pronethalol]
inactive: 1 nM 0.73% | 8.33 nM 1% | 100 nM -0.07% | 833.33 nM 0.3% | 10000 nM -1.64%

O=C(O)CCCNC(=O)c1cccnc1 [pikamilone]
inactive: 1 nM 0.18% | 8.33 nM -2.74% | 100 nM -0.01% | 833.33 nM 0.63% | 10000 nM -1.86%

CC(C)C[C@H](NC(=O)[C@H](CCc1ccccc1)NC(=O)CN1CCOCC1)C(=O)N[C@@H](Cc1ccccc1)C(=O)N[C@@H](CC(C)C)C(=O)[C@@]1(C)CO1 [carfilzomib]
inactive: 1 nM -1.68% | 8.33 nM -2.43% | 100 nM 11.4% | 10000 nM 10.2%
active: 833.33 nM 34.9%

Nc1ncnc2c1ncn2[C@H]1CC[C@@H](CO)O1 [dideoxyadenosine]
inactive: 1 nM 2.15% | 8.33 nM 2.41% | 100 nM 2.1% | 833.33 nM 1.23% | 10000 nM 4.14%

CC(=O)c1ccc(S(=O)(=O)NC(=O)NC2CCCCC2)cc1 [acetohexamide]
inactive: 1 nM -0.51% | 8.33 nM -0.35% | 100 nM -0.58% | 833.33 nM 0.37% | 10000 nM -0.22%

CN(C)c1ccc(-c2nc3c(N4CCN(CC(=O)Nc5nccs5)CC4)c(Cl)cnc3[nH]2)cc1
inactive: 1 nM 0.9% | 8.33 nM -0.82% | 100 nM -1.07% | 833.33 nM 0.5% | 10000 nM 13.9%

Cc1cc(O)c(-c2ccc([C@@H](C)CN)cc2)c2c1[nH]c(=O)c1sccc12
inactive: 1 nM -2.25% | 8.33 nM -1.13% | 100 nM -0.22% | 833.33 nM 3.77% | 10000 nM -23.9%

O=C1CN2Cc3c(ccc(Cl)c3Cl)N=C2N1 [anagrelide]
inactive: 1 nM 0.79% | 8.33 nM -0.94% | 100 nM -1.24% | 833.33 nM -0.35% | 10000 nM 0.92%

C[C@@H]1CN([C@H]2CC[C@](C#N)(c3ccc(F)cc3)CC2)CC[C@]1(C(=O)O)c1ccccc1 [levocabastine]
inactive: 1 nM 1.53% | 8.33 nM 0.57% | 100 nM -0.86% | 833.33 nM 1.81% | 10000 nM -0.71%

CN(C(=O)CN(CCO)CC(=O)N(C)C(C)(C)Cc1ccccc1)C(C)(C)Cc1ccccc1 [oxethazaine]
inactive: 1 nM -2.13% | 8.33 nM -0.95% | 100 nM 0.87% | 833.33 nM -0.57% | 10000 nM -13.9%

C=C(C)[C@@H]1CC[C@]2(CO)CC[C@]3(C)[C@H](CC[C@@H]4[C@@]5(C)CC[C@H](O)C(C)(C)[C@@H]5CC[C@]43C)[C@@H]12
inactive: 1 nM -5.94% | 8.33 nM -10.1% | 100 nM -7.13% | 833.33 nM -9.2% | 10000 nM -12.6%

CN1C(=O)CCS(=O)(=O)C1c1ccc(Cl)cc1 (stereo not given) [chlormezanone]
inactive: 1 nM -2.2% | 8.33 nM -0.15% | 100 nM 0.74% | 833.33 nM 0.68% | 10000 nM 1.19%

CCCCc1oc2ccc(NS(C)(=O)=O)cc2c1C(=O)c1ccc(OCCCN(CCCC)CCCC)cc1 [dronedarone]
inactive: 1 nM 3.27% | 8.33 nM 1.28% | 100 nM -0.45% | 833.33 nM 4.57%
active: 10000 nM 29.3%

CCNC(=O)c1n[nH]c(-c2cc(Cl)c(O)cc2O)c1-c1ccc(OC)cc1
inactive: 1 nM -4.03% | 8.33 nM -4.15% | 100 nM -2.27% | 833.33 nM -3.38% | 10000 nM -0.29%

O=C(Nc1ccc([N+](=O)[O-])cc1Cl)c1cc(Cl)ccc1O [niclosamide]
inactive: 1 nM -0.87% | 8.33 nM -2.63% | 100 nM 0.39% | 833.33 nM 11.4% | 10000 nM 4.29%

CC(O)COC[C@H]1O[C@@H]2O[C@H]3[C@H](O)[C@@H](O)[C@@H](O[C@H]4[C@H](O)[C@@H](O)[C@@H](O[C@H]5[C@H](O)[C@@H](O)[C@@H](O[C@H]6[C@H](O)[C@@H](O)[C@@H](O[C@H]7[C@H](O)[C@@H](O)[C@@H](O[C@H]8[C@H](O)[C@@H](O)[C@@H](O[C@H]1[C@H](O)[C@H]2O)O[C@@H]8COCC(C)O)O[C@@H]7COCC(C)O)O[C@@H]6COCC(C)O)O[C@@H]5COCC(C)O)O[C@@H]4COCC(C)O)O[C@@H]3COCC(C)O (stereo partly drawn) [hydroxypropyl-beta-cyclodextrin]
inactive: 1 nM 1.48% | 8.33 nM -0.26% | 100 nM 1.56% | 833.33 nM 0.29% | 10000 nM 0.7%
